The full list was thinned out, with hits kept by preference.
FECH block – blocks human mitochondrial ferrochelatase activity. actives 3.3% (n = 20,000). calls only at 10 µM (by protocol). AID 1671448. P22830. purified FECH, Ni-mesoporphyrin absorbance 550 nm;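 active = enzyme reaction rate more than 3 SD below the solvent-only control wells on the same plate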;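 note: lower slope than DMSO wells means FECH inhibition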
Numbers without * were called inactive.

`c1ccc2[nH]c(C3NCCc4[nH]cnc43)nc2c1` (stereo unspecified) gave FECH block active.
For Cc1ccc(C)c(CN2CCCN(Cc3ccccc3)S2(=O)=O)c1 the results were FECH block inactive.
Screening NC(=O)c1ccccc1NC(=O)c1cccn(Cc2cccc(Cl)c2)c1=O returned FECH block inactive.
For O=C(c1cc(CN2CCOCC2)on1)N1CCN2CCCC2C1 (stereo unspecified) the results were FECH block inactive.
`FC(F)(F)CCN1CCC2(CCNCC2)C1` gave FECH block inactive.

Compound activity as filed in PubChem BioAssay.
